High-throughput results deposited in PubChem by National Center for Advancing Translational Sciences (NCATS).
Pf growth 96h: inhibits malaria parasite growth, 96 h; AID 504834; hit rate 6.9% among 320,000; Potency, µM (series often up to 28.7 µM), for inactives: top-dose activity change, negative = inhibition, hits mostly inhibitors; P. falciparum luciferase reporter growth, 96 h; further: on the % scale 0 is the no-effect control and ±100 the full control effect
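Plates of compound plus infected erythrocytes (2% hematocrit, 0.05% parasitemia final) incubate 96 hours, 37 C, 5% CO2. Detection reagent added; reduced luminescence from the parasites' luciferase reporter flags inhibition.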
Pf growth 48h: inhibits P. falciparum growth in the first generation, 48 h; P. falciparum luciferase growth in erythrocytes, 48 h; Potency, µM (titrated, usually from 28.7 µM), inactives show top-dose activity change, negative = inhibition, usual class: inhibitors; hit rate 5.9% among 310,000; AID 504832; further: on the % scale 0 is the no-effect control and ±100 the full control effect
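A one-generation exposure of luciferase-tagged malaria parasites in RPMI 1640/Albumax erythrocyte culture, 37 C and 5% CO2. Inhibition is inferred from decreased luminescence after adding detection reagent.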
SARS PLP yeast: blocks SARS-CoV papain-like protease in a yeast assay; S. cerevisiae expressing SARS-CoV PLpro, growth rescue; Potency, µM (top dose mostly 32.9 µM), for the others: at the top dose activity, positive = growth rescue, hits mostly activators; hit rate 0.19% among 330,000; AID 485353; calls by dose curve; further: 0% is about no effect; nearly all actives have a fitted effect of over 55% in size
Sm TGR inh: inhibitors of Schistosoma mansoni thioredoxin glutathione reductase; hit rate 3% among 360,000; Potency, µM (series often up to 114 µM), for inactives: at the top dose activity change, negative = inhibition, usual class: inhibitors; purified TGR, DTNB reduction, TNB absorbance 405 nm; further: on the % scale 0 is the no-effect control and ±100 the full control effect; nearly all actives have a fitted effect of over 60% in size
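First, TGR (20 nM dispensed) and NADPH were mixed with compound. Second, a 15 min room-temperature incubation followed. Third, further NADPH and then DTNB were added to start the reaction. Finally, TNB absorbance was monitored kinetically.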
* hit, by the source's call; [ ] = dose if it differs, or a comment. An excerpt weighted towards active compounds, which were near 12% of everything screened. Unless noted, the call rests on the fitted dose curve; in most records, active means well fitted curve in the direction sought with a large enough effect; inconclusive means small, poorly fitted or top-dose-only effect, or another doubt; inactive means no such curve, though single readings can be large; an effect the other way counts as inactive or inconclusive. Potency means the concentration at half of the fitted maximal effect.

For CCc1cc(=O)oc2cc(C)cc(OCC(=O)NCc3ccncc3)c12 the results were Pf growth 96h -12%, Pf growth 48h -1%, SARS PLP yeast -6% and Sm TGR inh 0%.
CCN1CCN(C(=O)CCc2nnc3ccc(N4CCC5(CC4)OCCO5)nn23)CC1 was read as Pf growth 96h inconclusive, Pf growth 48h 18%, SARS PLP yeast -12% and Sm TGR inh -26%.
For CCOc1ccc(S(=O)(=O)N2CCN=C2c2ccccc2)c(C)c1C the results were Pf growth 96h -27%, Pf growth 48h -20%, SARS PLP yeast 2% and Sm TGR inh 5%.
Screening CCc1ccc(N2C(=O)CC(c3cc(OC)ccc3OC)C3=C2COC3=O)cc1 (configuration not stated) returned Sm TGR inh 2%.
`O=C(Nc1ccccc1C(=O)N1CCCCC1)c1cccs1` gave Pf growth 96h 6.6µM*, Pf growth 48h 17%, SARS PLP yeast 1% and Sm TGR inh -1%.
CSC1=NC2(CCN(C(=O)NC3CCCCC3)CC2)N=C1c1ccc(C)cc1 was read as Sm TGR inh 1%.
`O=S(=O)(c1ccccc1)c1ncc(C(F)(F)F)cc1Cl` gave Pf growth 96h inconclusive, Pf growth 48h 10µM*, SARS PLP yeast -2% and Sm TGR inh 4µM*.
`CC(=O)Nc1ccc(CN2CCCCCC2)cc1` gave Pf growth 96h 0%, Pf growth 48h 13%, SARS PLP yeast -1% and Sm TGR inh 1%.
`CC(C)CCNC(=O)C1CCN(C(=O)c2cc3sccc3n2Cc2ccc(Cl)cc2)CC1` gave Sm TGR inh 7%.
CCN1CCN(c2cc(C)c3cc(NC(=O)c4ccccc4F)ccc3n2)CC1 was read as Pf growth 96h 4.7µM*, SARS PLP yeast -4% and Sm TGR inh -3%.
For CSc1nc2nccc(-c3ccc(-c4ccccc4)cc3)n2n1 the results were Pf growth 96h 10µM*, SARS PLP yeast -5% and Sm TGR inh -9%.
`CC(C)Oc1ccc(C(=O)OCC(=O)NCCNC(=O)COC(=O)c2ccc(OC(C)C)cc2)cc1` gave Pf growth 96h 13µM*, Pf growth 48h inconclusive, SARS PLP yeast -2% and Sm TGR inh -8%.
For O=C(Nc1ccncc1)c1ccc(Cl)c(S(=O)(=O)N2CCc3ccccc32)c1 the results were Pf growth 96h 3.7µM*, Pf growth 48h 3.3µM*, SARS PLP yeast 1% and Sm TGR inh 1%.
Screening CN(Cc1ccco1)C(=O)C1CCCN(c2ncnc3c2nc2n3CCCCC2)C1 (configuration not stated) returned Pf growth 96h inconclusive, Pf growth 48h -21%, SARS PLP yeast -1% and Sm TGR inh -4%.
Cn1c(=O)c2c(nc(N3CCCCCC3)n2CC(O)COc2ccccc2)n(C)c1=O (configuration not stated) was read as Pf growth 96h -3%, Pf growth 48h inconclusive, SARS PLP yeast 7% and Sm TGR inh -8%.
For CCCCCSc1cc(OC)c(CCN(C)C)cc1OC the results were Pf growth 96h 12µM*, Pf growth 48h inconclusive, SARS PLP yeast 2% and Sm TGR inh 1%.
For CCc1cc(-c2n[nH]c(=S)n2C(C)c2ccccc2)cs1 (configuration not stated) the results were Pf growth 96h 1%[5.75 µM], Pf growth 48h 9%, SARS PLP yeast 13% and Sm TGR inh -18%.
Nc1c(Cl)cc(C2=NCCn3c2c2ccc([N+](=O)[O-])cc2[n+]3[O-])cc1Cl was read as Pf growth 96h inconclusive, Pf growth 48h 13µM*, SARS PLP yeast 1% and Sm TGR inh 40µM*.
Screening COc1cccc(-n2c(SCC(N)=O)nnc2-c2c[nH]c3ccccc23)c1 returned Pf growth 96h 12µM*, SARS PLP yeast 0% and Sm TGR inh 10%.
`CC(C)c1ccc(S(=O)(=O)N2CCC(C(=O)NCc3ccco3)CC2)cc1` gave Pf growth 96h 2.6µM*, Pf growth 48h 3.3µM*, SARS PLP yeast -2% and Sm TGR inh -22%.
For Oc1ccccc1Oc1ncc(Br)c(N2CCOCC2)n1 the results were Pf growth 48h -5%, SARS PLP yeast -1% and Sm TGR inh -4%.
Screening O=C1C(=C2CCCCC2)SC(=S)N1Cc1ccco1 returned Pf growth 96h -12%, Pf growth 48h -27%, SARS PLP yeast -2% and Sm TGR inh 20µM*.
O=C(O)/C=C/C(=O)Nc1ccc(Oc2ncnc3cc(Cl)ccc23)nc1 was read as Pf growth 96h 46%, Pf growth 48h 40%, SARS PLP yeast -7% and Sm TGR inh 8.9µM*.
`CCc1ccc(CNC(=O)C(CC)n2nc(C)c3c(C)n(-c4ccccc4)nc3c2=O)cc1` (configuration not stated) gave Sm TGR inh 26%.
Screening CCOc1ccc(-n2c(SCC(=O)Nc3ccc(CC)cc3)nc3c(oc4ccccc43)c2=O)cc1 returned Sm TGR inh 12%.
`CC(CN(C)C)CN1c2ccccc2Sc2ccc(C(F)(F)F)cc21` (configuration not stated) gave Pf growth 96h inconclusive and Pf growth 48h 15µM*.
For CC(C)Cn1c(N)c(C(=O)COC(=O)c2cccn2C)c(=O)n(C)c1=O the results were SARS PLP yeast 0%.
Screening CCCSc1ccc([C@@H]2[C@H]3C(=O)N(C)C(=O)[C@H]3[C@]3(C(=O)OC)CCCN23)cc1OC returned SARS PLP yeast -18%.
Screening COC(=O)C1=C(C)N(C)C(C)=C(C(=O)OC)C1c1ccccc1C returned Pf growth 96h -3%, Pf growth 48h inconclusive, SARS PLP yeast -5% and Sm TGR inh 0%.
For Cc1cccc(NCc2cc(Cl)cc(Cl)c2O)n1 the results were Pf growth 96h -1%, Pf growth 48h 10µM*, SARS PLP yeast -64% and Sm TGR inh 8%.
`CCC(=O)N1CCc2cc(S(=O)(=O)N(C)c3cccc(C)c3)ccc21` gave Sm TGR inh 3%.
`CCn1c(=O)cc(OCC(=O)NCc2ccc(C)o2)c2ccccc21` gave Pf growth 96h inconclusive, Pf growth 48h -18%, SARS PLP yeast 2% and Sm TGR inh 35µM*.
`Cc1cccc(C(=O)Nc2c(C(=O)NCc3ccc(Cl)cc3)sc3nc(C)cc(C)c23)c1` gave Sm TGR inh -2%.
Cc1ccc(NS(=O)(=O)c2cc(C(=O)NCCCN(C)C)ccc2Cl)cc1Cl was read as Pf growth 96h inconclusive, Pf growth 48h 6.6µM*, SARS PLP yeast 1% and Sm TGR inh 2%.
For COc1ccc(C#Cc2ccc3c(=O)c4ccccc4n(C)c3c2)cc1 the results were Pf growth 96h 8.3µM*, Pf growth 48h -41%, SARS PLP yeast -1% and Sm TGR inh -27%.
Screening O=C(CCC(=O)Nc1ccc(F)cc1)N/N=C/c1cc([N+](=O)[O-])ccc1O returned Pf growth 96h -5%, Pf growth 48h inconclusive, SARS PLP yeast 1% and Sm TGR inh 16%.
Screening COC(=O)c1sccc1NC(=O)CC1C(=O)NCCN1C(=O)c1ccc(N(C)C)cc1 (configuration not stated) returned Pf growth 96h inconclusive, Pf growth 48h inconclusive, SARS PLP yeast 0% and Sm TGR inh -19%.
Screening COc1cc(-c2nc3sccn3c2Nc2c(C)cccc2C)ccc1O returned Sm TGR inh 1.1µM*.
Screening O=C(NN=C1CCN(Cc2ccccc2)CC1)c1ccccc1 returned Pf growth 96h inconclusive, Pf growth 48h 16%, SARS PLP yeast 16% and Sm TGR inh -7%.
